# CHT allo act = CHT positive allosteric modulators, primary screen, cell-based, membrane potential dye, choline EC20; actives 0.49% (n = 310,000); B-score at 10 µM; CHT-expressing cells; hits give high values; LV-AA mutant CHT in HEK293 cells;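 active means initial fluorescence not abnormally high and integrated response B-score, plate-corrected, over 3 SD above library mean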
# CHT block = inhibitors of human choline transporter CHT. High affinity choline transporter 1 (Homo sapiens), Q9GZV3. actives 0.86% (n = 310,000). B-score at 10 µM. CHT-expressing cells, membrane potential dye, choline response; hits give low values. AID 488975, 2010;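 active means B-score over 3 SD under the library average, and starting fluorescence ratio not unusually high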;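 further: choline stimulus applied at its EC90 after an EC20 pre-addition; B-score computed on integrated fluorescence ratio after choline addition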
# TMEM16A inh = TMEM16A chloride channel inhibitors, primary screen, cell-based, HTS; actives 1.2% (n = 310,000); HEK293 TMEM16A/YFP iodide influx fluorescence, ionomycin; normalized B-score (activity score, 25-100; higher = stronger inhibition) at 10 µM; Anoctamin-1 (Mus musculus), Q8BHY3;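 active means ratio plate-corrected score three or more library SD toward inhibition, starting fluorescence score within five deviations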;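 further: score derived from kinetic fluorescence span divided by baseline fluorescence per well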
# Target sequence (Q8BHY3 whole entry, looked up): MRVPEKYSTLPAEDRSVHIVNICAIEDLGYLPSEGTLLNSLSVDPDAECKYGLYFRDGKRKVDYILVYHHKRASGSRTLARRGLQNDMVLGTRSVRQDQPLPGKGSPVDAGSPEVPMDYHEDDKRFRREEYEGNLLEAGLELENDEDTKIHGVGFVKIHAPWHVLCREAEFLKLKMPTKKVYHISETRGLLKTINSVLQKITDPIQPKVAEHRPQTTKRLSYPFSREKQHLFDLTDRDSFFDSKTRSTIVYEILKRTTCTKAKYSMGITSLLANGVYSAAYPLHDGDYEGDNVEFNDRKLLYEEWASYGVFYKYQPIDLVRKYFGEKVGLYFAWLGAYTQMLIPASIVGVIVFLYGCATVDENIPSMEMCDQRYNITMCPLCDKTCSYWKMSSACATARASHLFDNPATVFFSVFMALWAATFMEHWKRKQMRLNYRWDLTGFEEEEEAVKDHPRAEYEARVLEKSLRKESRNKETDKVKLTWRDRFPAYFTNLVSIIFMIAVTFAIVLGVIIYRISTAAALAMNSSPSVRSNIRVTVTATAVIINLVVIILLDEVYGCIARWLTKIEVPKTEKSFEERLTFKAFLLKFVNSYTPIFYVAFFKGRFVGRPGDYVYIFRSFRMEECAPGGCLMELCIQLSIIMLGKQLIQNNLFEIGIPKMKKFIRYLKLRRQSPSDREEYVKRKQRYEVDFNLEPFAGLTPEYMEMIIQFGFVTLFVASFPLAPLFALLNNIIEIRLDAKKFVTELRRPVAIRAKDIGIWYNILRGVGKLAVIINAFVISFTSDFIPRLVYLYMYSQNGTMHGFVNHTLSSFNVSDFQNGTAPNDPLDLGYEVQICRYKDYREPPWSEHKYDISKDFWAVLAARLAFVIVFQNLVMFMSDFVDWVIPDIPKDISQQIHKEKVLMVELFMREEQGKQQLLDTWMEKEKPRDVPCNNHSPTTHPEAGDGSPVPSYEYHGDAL
# TMEM16A act = TMEM16A chloride channel activators or potentiators, primary screen, cell-based, HTS; Anoctamin-1 (Mus musculus), Q8BHY3; HEK293 TMEM16A/YFP-H148Q/I152L, iodide quench fluorescence; hits give low values; B-score at 10 µM; actives 0.3% (n = 340,000);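 active means fluorescence-ratio B-score plate-corrected deviation score at least 3 library SD below zero, with starting fluorescence score within 5 deviations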;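 further: channel opened by trigger with iodide after compound preincubation; score built on the fluorescence ratio of max minus min over baseline; more negative score means more quench and so TMEM16A activation or potentiation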
# TMEM16A reconf = TMEM16A chloride channel inhibitors, confirmation, cell-based, re-confirmation; shares compounds with TMEM16A inh; HEK293 TMEM16A/YFP-H148Q, iodide quench fluorescence; ionomycin added to raise cell calcium; inhibition, % at 10 µM; actives 39% (n = 2,300);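 active means mean duplicate percent inhibition, scaled so buffer wells are 0 and the reference blocker 100, over three buffer SD above buffer mean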
# HEK293 Ca mobil = calcium mobilization in TMEM16A/YFP HEK293 cells, confirmation, counter-screen for TMEM16A inhibitor project. shares compounds with TMEM16A inh. Fluo4 calcium mobilization. calcium response (% of ionomycin), % at 10 µM. actives 2% (n = 2,300);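 active means duplicate-averaged calcium signal over 20% of the ionomycin maximum, relative to buffer baseline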;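 further: each well's signal is peak minus trough fluorescence divided by its pre-addition baseline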
# Parental YFP cnt = iodide YFP quench changes in parental YFP-HEK293, counter-screen for TMEM16A inhibitor project, cell-based; shares compounds with TMEM16A inh; ionomycin; YFP ratio F(max-min)/F0 at 10 µM; 2,300 tested, under 10 active; AID 652233, 2013;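 active means yellow fluorescent protein signal ratio exceeding the buffer control mean by over 5 SD of those controls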;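 further: ratio is mean of duplicate wells from kinetic YFP trace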
# ClC-1 inh = ClC-1 chloride channel inhibition, selectivity assay for TMEM16A inhibitor project, cell-based, voltage-dependent ClC-1. shares compounds with TMEM16A inh. CHO ClC-1-YFP, iodide influx fluorescence quench; iodide control reads 0, buffer control 100. ratio percent, % at 10 µM. 2,300 tested, under 10 active. AID 652236, 2013;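 active means duplicate-mean ratio percent above the mean of iodide-only control wells, which defines zero, plus 5 of their SD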;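 further: higher percent means stronger block of ClC-1 iodide influx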
# Hits are given with their value; n = inactive; x = no result given. In the library only some 2.3% were active in any assay of this set; here they are far more common.
SMILES,CHT allo act,CHT block,TMEM16A inh,TMEM16A act,TMEM16A reconf,HEK293 Ca mobil,Parental YFP cnt,ClC-1 inh
Cc1ccc(NS(=O)(=O)c2ccc(OCC(=O)Nc3cccc([N+](=O)[O-])c3)c(C)c2)cc1,n,n,25,n,n,n,n,n
O=C(c1noc2c1CSc1ccccc1-2)N1CCN(c2ccc(Cl)cc2)CC1,n,n,25,n,n,n,n,n
Cc1ccc(S(=O)(=O)CC(=O)Nc2ncc([N+](=O)[O-])s2)cc1,n,n,25,n,38%,n,n,n
COc1ccc(C(CNC(=O)c2ccc(C)c(S(=O)(=O)N3CCOCC3)c2)N2CCCC2)cc1 (stereo not given),x,x,x,n,x,x,x,x
COc1cc(OC)c(NC(=O)CCCNC(=O)Cn2cnc3sc(C)c(C)c3c2=O)cc1Cl,n,n,n,n,x,x,x,x
COc1cccc(/C=N/NC(=O)C[n+]2ccccc2)c1O,n,n,n,n,x,x,x,x
CC1CCN(C(=O)c2cc(-c3ccc4c(c3)OCO4)on2)CC1,n,n,n,n,n,n,n,n
Fc1nc(F)c(F)c(NCCCNc2c(F)c(F)nc(F)c2F)c1F,n,n,100,n,52%,n,n,n
Cn1nccc1C(=O)NC1CCCc2c1cnn2-c1ccc(C(C)(C)C)cc1 (stereo not given),n,n,25,n,28%,n,n,n
COc1ccccc1C1=NOC(Cn2c(NCC3CCCO3)nc3c2c(=O)n(C)c(=O)n3C)C1 (stereo not given),n,n,n,n,n,n,n,n
O=C(OCc1c(-c2ccccc2)ncc2ccccc12)c1cccs1,x,x,x,n,x,x,x,x
O=C(Cn1ccc2cc(S(=O)(=O)N3CCCCC3)ccc21)NCc1ccccc1F,n,n,n,n,x,x,x,x
CN1/C(=C\C(=O)COC(=O)CNC(=O)c2ccc3ccccc3c2)C(C)(C)c2ccccc21,n,n,n,n,30%,n,n,n
CCCc1cc(C(=O)Nc2cccc(Cl)c2C)no1,n,n,25,n,n,n,n,n
Cc1ccccc1OCC(=O)N1N=C(C(F)(F)F)CC1(O)C(C)(C)C (stereo not given),n,n,25,n,n,n,n,n
Cc1ccc(CNC(=O)[C@@H](NC(=O)C2CCN(C(=O)[C@@H](N)CC(C)C)CC2)C(C)C)cc1,n,n,n,n,x,x,x,x
COc1ccccc1N(CC(=O)NCCSCc1cccc(C)c1)S(=O)(=O)c1ccccc1,n,n,25,n,n,n,n,n
N#Cc1nc(COc2cccc(Cl)c2)oc1NCc1ccco1,n,n,n,n,n,n,n,n
CCOC(=O)N1CCN(C(=O)c2c[nH]c3ccc(S(=O)(=O)N(C)c4ccccc4C)cc3c2=O)CC1,n,n,n,n,x,x,x,x
COc1ccc(S(=O)(=O)Nc2ccccc2C(=O)Nc2nc(-c3ccc(F)cc3)cs2)cc1OC,n,n,100,n,50%,n,n,n
CC(C)(C)OC(=O)C[C@@H]1C/C=C\C[C@@H](CC(=O)N[C@@H](CO)Cc2ccccc2)C(=O)NC[C@@H](c2ccccc2)OC1=O,x,x,x,n,x,x,x,x
CCC1(C(=O)OC)NC(c2ccco2)C2C(=O)N(c3ccc(F)cc3)C(=O)C21 (stereo not given),n,n,n,n,x,x,x,x
COc1ccc(CNCCC(c2ccc(F)cc2)c2ccc(OC(C)C)cc2)cc1OC (stereo not given),n,n,n,n,x,x,x,x
O=C(CSc1c2c(nc3cc(Cl)ccc13)CCCC2)NCCN1CCOCC1,n,n,n,n,x,x,x,x
CC(=O)c1cccc(NS(=O)(=O)c2ccc(-c3cnc(C4CC4)o3)cc2)c1,n,n,25,n,16%,n,n,n
SMILES,CHT allo act,CHT block,TMEM16A inh,TMEM16A act,TMEM16A reconf,HEK293 Ca mobil,Parental YFP cnt,ClC-1 inh
Cc1ccc2nc(C)c(CN3CCN(c4ccc([N+](=O)[O-])cc4Cl)CC3)n2c1,n,n,25,n,18%,n,n,n
COc1ccccc1OCC(=O)c1[nH]c(C)c(C(C)=O)c1C,n,n,25,n,n,n,n,n
O=C(C1CCC1)N1CCc2cc(S(=O)(=O)N3CCN(c4ccccn4)CC3)ccc21,n,n,n,n,n,n,n,n
Cc1ccc(CCNC(=O)C2CCN(S(=O)(=O)c3ccc4nc5c(c(C(=O)O)c4c3)CCCC5)CC2)cc1,n,n,n,n,x,x,x,x
COc1ccc(-c2csc(NCc3ccco3)n2)cc1C,n,n,n,n,x,x,x,x
CC12CN(C(=O)c3ccc([N+](=O)[O-])cc3)CC(C)(CN(C(=O)c3ccc([N+](=O)[O-])cc3)C1)C2=O,n,n,n,x,x,x,x,x
Cc1n[nH]c(=O)c2c(NC(=O)CSc3nn(-c4ccccc4)c(=S)s3)oc(C)c12,n,n,n,n,x,x,x,x
NC(=O)c1ccsc1NC(=O)COc1ccccc1,n,n,25,n,n,n,n,n
COc1ccc(NC(=S)NC(NC(=O)c2cccc(Cl)c2)C(Cl)(Cl)Cl)c([N+](=O)[O-])c1 (stereo not given),n,n,25,n,n,n,n,n
CCCCN(CCCNC(=O)c1c(C)cc(=O)oc1C)c1ccccc1,n,n,n,n,x,x,x,x
CCOC(=O)c1ccccc1NS(=O)(=O)c1ccc(C)cc1,n,n,n,n,x,x,x,x
O=C(c1ccc(NS(=O)(=O)/C=C/c2ccccc2)cc1)N1CCCCC1,n,n,n,n,x,x,x,x
CC(Sc1nc(N)cc(=O)[nH]1)C(=O)Nc1sc2c(c1C#N)CCCC2 (stereo not given),n,n,n,n,x,x,x,x
Cc1cccc(C)c1NC(=O)C(=O)NCCc1c[nH]c2ccccc12,n,n,n,n,x,x,x,x
Cc1c(Cl)ccc2sc(N3CCN(C(=O)C4=COCCO4)CC3)nc12,n,n,25,n,44%,n,n,n
Cc1ccc(C(=O)Nc2cccc(C(=O)NCc3ccccc3)c2)o1,n,n,n,n,x,x,x,x
N#CC1(Cc2ccccc2)c2ccccc2C=CN1C(=O)c1ccccc1 (stereo not given),n,n,100,n,n,n,n,n
CCOC(=O)C(NC(=O)c1ccccc1Cl)(Nc1ccc(C)c(C)c1)C(F)(F)F (stereo not given),n,n,n,n,x,x,x,x
CC1(c2ccccc2)NC(=O)N(CC(=O)N(c2ccccc2)C2CCS(=O)(=O)C2)C1=O (stereo not given),x,x,x,n,x,x,x,x
N#CCSc1nnc(COc2ccccc2)n1-c1ccccc1,n,n,25,n,n,n,n,n
COc1ccc(Cn2c(=O)[nH]c3cc(C(=O)N4CCN(Cc5ccccc5)CC4)ccc3c2=O)cc1,n,n,25,n,n,n,n,n
O=C(Nc1cccc(S(=O)(=O)N2CCCCC2)c1)c1ccc(OCC2CCCO2)cc1 (stereo not given),n,n,25,n,n,n,n,n
